Read-out in assay [1]: Urokinase-type plasminogen activator receptor (uPAR), PLAUR (gene 5329)
Nature of the assay: BSK_4H_uPAR: BioMAP Diversity Plus: 4H Assay for Urokinase-type plasminogen activator receptor (uPAR) Biomarker Activity (AID 2283030). As to conditions: primary human endothelial cells (HUVEC); actives raise or lower the signal. The essentials:
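Chemicals are dosed onto human vascular endothelial primary cells (umbilical vein). After 24 h, uPAR is read by ELISA. Gain or loss of signal is fitted relative to DMSO.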

Read-out in assay [2]: Human Leukocyte Antigen - DR isotype (HLADR), HLA-DRA (gene 3122)
The assay is described as follows: BSK_BE3C_HLADR: BioMAP Diversity Plus: BE3C Assay for Human Leukocyte Antigen - DR isotype (HLADR) Biomarker Activity (AID 2283032). As to conditions: primary human bronchial epithelial cells; actives raise or lower the signal. The essentials: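 Cell-surface HLA-DR ELISA readout at 24 h after dosing in the BE3C primary human lung bronchial epithelial system; gain or loss of signal against DMSO, with parallel sulforhodamine B staining of total protein for overt cytotoxicity.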

Read-out in assay [3]: Vascular cell adhesion molecule 1 (VCAM1), VCAM1 (gene 7412)
The assay is described as follows: BSK_4H_VCAM1: BioMAP Diversity Plus: 4H Assay for Vascular cell adhesion molecule 1 (VCAM1) Biomarker Activity (AID 2283033).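 As to outcome: cell-surface VCAM-1 protein measured by ELISA.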 As to conditions: primary human endothelial cells (HUVEC); actives raise or lower the signal. An outline of the steps:
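VCAM-1 ELISA read 24 h after chemical dosing of HUVEC in the BioMAP 4H system, with gain or loss of signal fitted relative to DMSO. Parallel SRB staining (560 nm) checked overt cytotoxicity.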

Read-out in assay [4]: Interferon-gamma inducible Protein 10 (IP10), CXCL10 (gene 3627)
Nature of the assay: BSK_BE3C_IP10: BioMAP Diversity Plus: BE3C Assay for Interferon-gamma inducible Protein 10 (IP10) Biomarker Activity (AID 2283034). The settings on record: primary human bronchial epithelial cells; actives raise or lower the signal. The essentials: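 IP-10 quantified by ELISA in human primary bronchial epithelial cell cultures at 24 hours post-dosing. Gain or loss of signal fitted relative to DMSO; parallel SRB staining assessed overt cytotoxicity.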

Read-out in assay [5]: Monokine induced gamma interferon (MIG), CXCL9 (gene 4283)
Nature of the assay: BSK_BE3C_MIG: BioMAP Diversity Plus: BE3C Assay for Monokine induced gamma interferon (MIG) Biomarker Activity (AID 2283035). The settings on record: primary human bronchial epithelial cells; actives raise or lower the signal. An outline of the steps:
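Dose cells (human primary bronchial epithelial), incubate 24 h, quantify MIG by ELISA, then fit concentration–response in both directions relative to DMSO control.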

Read-out in assay [6]: Transforming growth factor beta 1 (TGFb1), TGFB1 (gene 7040)
Nature of the assay: BSK_BE3C_TGFb1: BioMAP Diversity Plus: BE3C Assay for Transforming growth factor beta 1 (TGFb1) Biomarker Activity (AID 2283036;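 also: TGF-b1 protein level measured by ELISA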). As to conditions: primary human bronchial epithelial cells; actives raise or lower the signal. An outline of the steps: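 ELISA readout of TGF-b1 from human lung bronchial epithelial primary cells, taken 24 h post-treatment. Gain or loss of signal fitted relative to DMSO baseline, with parallel SRB staining for overt cytotoxicity.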

Read-out in assay [7]: Plasminogen activator inhibitor-1 (PAI1), SERPINE1 (gene 5054)
The assay is described as follows: BSK_BE3C_PAI1: BioMAP Diversity Plus: BE3C Assay for Plasminogen activator inhibitor-1 (PAI1) Biomarker Activity (AID 2283037). The settings on record: primary human bronchial epithelial cells; actives raise or lower the signal. The essentials: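 PAI-1 was measured by ELISA in human primary bronchial epithelial cultures 24 h after chemical dosing, with cytotoxicity checked by SRB total-protein staining in parallel cultures. Activity was fitted in both directions relative to DMSO.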

Read-out in assay [8]: urokinase plasminogen activator (uPA), PLAU (gene 5328)
Nature of the assay: BSK_BE3C_uPA: BioMAP Diversity Plus: BE3C Assay for urokinase plasminogen activator (uPA) Biomarker Activity (AID 2283038).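 As to outcome: uPA protein level quantified by ELISA in cell cultures; uPA read one day after compound addition.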 As to conditions: primary human bronchial epithelial cells; actives raise or lower the signal. The essentials: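 Measured by ELISA: uPA from human primary bronchial epithelial cells 24 h after chemical treatment. Values derive from bidirectional curve fitting with DMSO serving as negative control. Total protein by SRB staining in parallel wells flagged overt cytotoxicity.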

Read-out in assay [9]: Urokinase-type plasminogen activator receptor (uPAR), PLAUR (gene 5329)
Nature of the assay: BSK_BE3C_uPAR: BioMAP Diversity Plus: BE3C Assay for Urokinase-type plasminogen activator receptor (uPAR) Biomarker Activity (AID 2283039).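 Also: cells exposed to compound for one day before measurement.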 The settings on record: primary human bronchial epithelial cells; actives raise or lower the signal. The essentials:
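uPAR levels were measured by ELISA after 24 h compound treatment of primary human bronchial epithelial cells, fitted in both directions relative to DMSO. Parallel SRB staining served as the cytotoxicity read-out.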

Read-out in assay [10]: Vascular endothelial growth factor receptor 2 (Homo sapiens) (UniProt P35968)
The assay is described as follows: BSK_4H_VEGFRII: BioMAP Diversity Plus: 4H Assay for Vascular endothelial growth factor receptor 2 (VEGFR2) Biomarker Activity (AID 2283031).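 As to AC50: cell-surface VEGFR2 protein level quantified by ELISA.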 As to conditions: primary human endothelial cells (HUVEC); actives raise or lower the signal. The essentials:
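VEGFRII levels on human vascular endothelial primary cells were determined by ELISA at 24 hours post-dosing, with gain- or loss-of-signal fitted against DMSO controls.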

Several values for one entry are separate records, joined by “and”; a condition that tells them apart may be missing. Equal entries are not always repeated. Some compounds were tested as several samples or in several runs, with calls that do not always agree. Activity calls are given as the source filed them. The calls were made as follows: active = hit-call score of the fitted dose curve at least 0.9, where 1 is the maximum; inactive = score below 0.9.

With `O=[N+]([O-])c1ccccc1`, the outcome in assay [1], in [2], in assay [3], in assay [4], in [5] and in [6] was inactive. Besides, the outcome in assay [7], in [8] and in assay [9] was inactive.

Consider `FC(F)(F)C(F)(C(F)(F)F)C(F)(F)C(F)(F)CC1CO1` (centres undefined), for which the result in [1], in assay [10], in [2], in assay [3], in assay [4] and in [5] was inactive. Further, the outcome in assay [7], in assay [8] and in [9] was inactive.

For the molecule `c1cc2c3c(cccc3c1)CC2`, the result in [1], in [10], in assay [2], in assay [3], in [4] and in assay [5] was inactive. The result in assay [6], in [7], in assay [8] and in assay [9] was inactive.

On to `COC(=O)C(F)(F)C(F)(F)OC(F)(C(F)(F)F)C(F)(F)OC(F)=C(F)F` (centres undefined), for which the result in assay [1], in assay [10], in [2], in assay [3], in assay [4] and in [5] was inactive. The outcome in [7], in [8] and in assay [9] was inactive.

Take `CSC(C)(C)C=NO`: the result in [1], in [10], in assay [2], in [3], in [4] and in assay [5] was inactive. The result in assay [6], in [7], in [8] and in assay [9] was inactive.

For the molecule `Nc1cc2c3c(c1)C(c1ccccc1)=N[C@@H](NC(=O)c1cccnc1)C(=O)N3CC2`, the result in assay [1], in assay [10], in [2], in assay [3], in assay [4] and in assay [5] was inactive. The outcome in assay [6], in assay [7], in assay [8] and in assay [9] was inactive.

With `Cc1cccc(N)c1`, the outcome in [1], in assay [2], in [3], in assay [4], in [5] and in [6] was inactive. The result in assay [7], in [8] and in [9] was inactive.

On to `O=C(O)C(F)(F)C(F)(F)C(=O)O`, for which the outcome in assay [1], in assay [10], in assay [2], in [3], in assay [4] and in [5] was inactive. Also, the result in assay [7], in [8] and in [9] was inactive.

Regarding `O=S(=O)(F)C(F)(F)C(F)(F)C(F)(F)C(F)(F)C(F)(F)C(F)(F)C(F)(F)C(F)(F)F`, the result in [1], in assay [10], in assay [2], in assay [3], in [4] and in assay [5] was inactive. Besides, the outcome in [7], in assay [8] and in [9] was inactive.

`O=C(O)C(Cl)Cl`: the result in assay [1], in [10], in assay [2], in assay [3], in [4] and in [5] was inactive. Further, the outcome in assay [6], in assay [7], in assay [8] and in assay [9] was inactive.

Regarding `CCCCC(CC)COP(=O)(Oc1ccccc1)Oc1ccccc1` (centres undefined), the AC50 in assay [1] is 20 µM (active); in assay [10], 10.4 µM (active); in [2], 20 µM (active); in assay [3], 20 µM (active); in assay [4], 20 µM (active). Besides, the outcome in assay [5], in assay [6], in assay [7], in assay [8] and in [9] was inactive.

Consider `CCCCN(CCCC)N=O`, for which the outcome in assay [1], in [10], in assay [2], in assay [3], in assay [4] and in assay [5] was inactive. The result in [6], in assay [7], in assay [8] and in assay [9] was inactive.

Regarding `CCOP(=S)(OCC)SCSc1ccc(Cl)cc1`, the result in assay [1], in assay [10], in [2], in assay [4], in [5] and in assay [6] was inactive. In addition, the result in [7], in [8] and in assay [9] was inactive. Further, the AC50 in assay [3] is 6.58 µM (active).

Regarding `CC(C)(C)OOC(C)(C)C`, the result in [1], in assay [10], in assay [2], in [3], in assay [4] and in assay [5] was inactive. The outcome in [6], in assay [7], in assay [8] and in [9] was inactive.

`OCC(F)(F)OC(F)(F)C(F)(F)OC(F)(F)C(F)(F)OC(F)(F)CO`: the outcome in assay [1], in assay [10], in assay [3], in assay [5], in assay [7] and in assay [8] was inactive. The result in assay [9] was inactive. Also, the concentration at half-maximal activity (AC50) in [2] was 45.5 µM (active) and 30 µM (active); in assay [4], 44.9 µM (active) and 35.8 µM (active).

As to `O=C(O)C(F)(F)OC(F)(F)C(F)(F)OC(F)(F)C(=O)O`, the outcome in assay [1], in assay [10], in assay [2], in assay [3], in [4] and in assay [5] was inactive. Further, the outcome in assay [7], in assay [8] and in [9] was inactive.

As to `O=C(O)C(F)(F)OC(F)(F)C(F)(F)OC(F)(F)F`, the result in assay [1], in assay [10], in [2], in assay [3], in [4] and in assay [5] was inactive. Further, the outcome in [7], in assay [8] and in assay [9] was inactive. In addition, in assay [8], the AC50 was 1.42 µM (active).

In the case of `NC(=O)C(F)(F)C(F)(F)F`, the result in [1], in assay [10], in [2], in assay [3], in [4] and in assay [5] was inactive. The outcome in assay [7], in [8] and in assay [9] was inactive.

Regarding `O=P(OCC(Br)CBr)(OCC(Br)CBr)OCC(Br)CBr` (centres undefined), the result in [1], in [10], in [2], in assay [4], in assay [5] and in assay [6] was inactive. Also, the result in [7], in [8] and in [9] was inactive. Moreover, the concentration at half-maximal activity (AC50) in assay [3] was 3.69 µM (active).

Consider `O=C(O)C=CC(F)(C(F)(F)F)C(F)(F)F`, for which the outcome in assay [1], in assay [10], in [2], in [3], in assay [4] and in [5] was inactive. Besides, the result in assay [7], in assay [8] and in assay [9] was inactive.

As for `O=P(Oc1ccccc1)(Oc1ccccc1)Oc1ccccc1`, the concentration at half-maximal activity (AC50) in assay [1] is 29.9 µM (active); in assay [3] it was 26.8 µM (active); in [4], 26.3 µM (active); in [7], 10.6 µM (active). The outcome in assay [10], in assay [5], in assay [6], in [8] and in [9] was inactive.

As a reminder, the AC50 is the midpoint of the concentration-response curve, whichever way the signal moves.

The values above are taken from PubChem BioAssay (EPA / NIEHS).
